Source: PubChem BioAssay (Tox21)
Records with an inconclusive call do not appear. Some structures have more than one record in an assay (separate samples or runs), and their calls can disagree. Active and inactive are the calls of the source. Calls come from the whole dose curve.

test: qHTS assay to identify small molecule antagonists of the sonic hedgehog signaling (Shh) pathway (AID 1259369); conditions: NIH/3T3 Gli1-Luc reporter, Shh antagonist, luminescence 24 h; series mostly up to 92.4 µM; activity change, negative = inhibition: at the top concentration; note: nearly all actives have a fitted effect of over 45% in size
Source text: U.S. Tox21 Program National Center for Advancing Translational Sciences [NCATS] NIH Chemical Genomics Center [NCGC] U.S. Environmental Protection Agency [EPA] National Institutes of Environmental Health Sciences [NIEHS] National Toxicology Program [NTP] U.S. Food and Drug Administration [FDA] Tox21 Assay Overview: The sonic hedgehog (Shh) pathway is essential for normal embryonic development. Dysregulation of the Shh pathway can cause severe developmental defects in organs. Therefore chemicals that interfere with the pathway are potential developmental toxicants. A cell line designated 3T3Gli1-Luc (DMB/OARSA/CFSAN/FDA, Laurel, MD), a NIH/3T3 derived clone containing stably integrated Gli1-Luc reporter is used to detect chemical interference of the Shh pathway, by changes in the expression of the firefly Luc gene under the control of the Gli1 transcriptional response element. This cell line was used to screen Tox21 libraries for identifying and prioritizing the potential developmental toxicants that interfere Shh pathway. Conditioned medium-stimulated mode was used to screen for chemicals inhibiting Shh signaling.
Tox21 Assay Protocol Summary: 3T3 Gli1-Luc cells were dispensed at 2,000 per well in 5uL of culture medium into white solid bottom 1536-well plates (Greiner Bio-One, Monroe, NC) using a Multidrop Combi (Thermo Scientific, Waltham, MA) dispenser. The assay plates were incubated at 37 C and 5% CO2 for 4hr, and then 23nL of compounds dissolved in DMSO and positive control were transferred using a Pintool station (Wako, San Diego, CA). The compound transfer was followed by the addition of 1ul conditioned medium or assay buffer using two separate tips of Flying Reagent Dispenser (FRD, Aurora Discovery, San Diego, CA). The assay plates were incubated at 37C and 5% CO2 for 24hr. For luciferase read, 4uL of Amplite Luciferase reporter gene assay reagent (AAT Bioquest, Inc. Sunnyvale, CA) was added to each well of the assay plates using FRD and incubated at room temperature for 30min. The luminescence signal was measured using a ViewLux plate reader (Perkin Elmer, Shelton, CT).
% is set by controls: 0 for no effect and ±100 for the full control effect; potency is the fitted concentration of half-maximal effect.

**Q.** For `CC[C@H](NC(=O)c1cc(F)ccc1NS(=O)(=O)c1cccc2cccnc12)c1ccccc1`, which “activity change, negative = inhibition” value is on record?
**A.** 0% (inactive)

**Q.** Which “activity change, negative = inhibition” value does the source give for `CCC(C(=O)OCCOCCN(CC)CC)c1ccccc1` (stereo not given) here?
**A.** 7.54% [at 42.5 µM] (inactive)

**Q.** For `CC[C@@H]([C@H](C)O)n1ncn(-c2ccc(N3CCN(c4ccc(OC[C@@H]5CO[C@@](Cn6cncn6)(c6ccc(F)cc6F)C5)cc4)CC3)cc2)c1=O`, which Potency is on record?
**A.** 0.188 µM (active)

**Q.** For `CCCC(=O)O[C@]1(C(=O)COC(=O)CC)CC[C@H]2[C@@H]3CCC4=CC(=O)CC[C@]4(C)[C@H]3[C@@H](O)C[C@@]21C`, which activity change, negative = inhibition is on record?
**A.** -24.8% [at 19 µM] (inactive)

**Q.** For `CSc1ccc(Oc2ccc(S(N)(=O)=O)cc2CN(C)C)cc1C`, which Potency is on record?
**A.** 5.45 µM (active)

**Q.** With `Nc1ccc(S(=O)(=O)O)cc1` as the compound, how does the “activity change, negative = inhibition” value read?
**A.** -0.579% (inactive)

**Q.** For `O=S1OCCO1`, which “activity change, negative = inhibition” value is on record?
**A.** 28.2% (inactive)

**Q.** Which “activity change, negative = inhibition” value does the source give for `CCCCCCCC/C=C\CCCCCCCC(=O)OC` here?
**A.** 13.4% (inactive)

**Q.** With `CC(C)=CC=O` as the compound, how does the “activity change, negative = inhibition” value read?
**A.** 7.24% (inactive)

**Q.** With `C/C(=N/NC(=O)c1ccncc1)C(=O)O` as the compound, how does the “activity change, negative = inhibition” value read?
**A.** 20.9% [at 42.5 µM] (inactive)

**Q.** For `CCC(C)(O)CCC=C(C)C` (stereo not given), which “activity change, negative = inhibition” value is on record?
**A.** 19.4% (inactive)

**Q.** For `CC1CN(c2cc3c(cc2F)c(=O)c(C(=O)O)cn3-c2ccc(F)cc2F)CCN1` (stereo not given), which activity change, negative = inhibition is on record?
**A.** 30.3% [at 8.39 µM] (inactive)

**Q.** For `CC(=N\O)/C(C)=N/O`, which “activity change, negative = inhibition” value is on record?
**A.** 6.04% (inactive)

**Q.** Which “activity change, negative = inhibition” value does the source give for `Cc1ccccc1N1C(=O)c2cc(S(N)(=O)=O)c(Cl)cc2NC1C` (stereo not given) here?
**A.** -19% [at 42.5 µM] (inactive)

**Q.** With `C[Si](NC1CCCCC1)(NC1CCCCC1)NC1CCCCC1` as the compound, how does the “activity change, negative = inhibition” value read?
**A.** -8.96% (inactive)

**Q.** For `CCC(Cc1ccccc1)(C(=O)c1ccc(N2CCOCC2)cc1)N(C)C` (stereo not given), which Potency is on record?
**A.** 19.3 µM (active)

**Q.** For `C=CC(C)=CCC=C(C)C`, which “activity change, negative = inhibition” value is on record?
**A.** -7.94% (inactive)

**Q.** For `CC(=O)CC(c1ccc([N+](=O)[O-])cc1)c1c(O)c2ccccc2oc1=O` (stereo not given), which “activity change, negative = inhibition” value is on record?
**A.** 21.4% [at 42.5 µM] (inactive)

**Q.** Which “activity change, negative = inhibition” value does the source give for `CC(=O)OCC(=O)[C@@]12OC(C)(C)O[C@@H]1C[C@H]1[C@@H]3C[C@H](F)C4=CC(=O)C=C[C@]4(C)[C@@]3(F)[C@@H](O)C[C@@]12C` here?
**A.** -1.99% [at 42.5 µM] (inactive)

**Q.** Which “activity change, negative = inhibition” value does the source give for `CC(C)C(=O)O` here?
**A.** 1.19% (inactive)

**Q.** For `CC(CCc1ccc2c(c1)OCO2)NN` (stereo not given), which “activity change, negative = inhibition” value is on record?
**A.** 2.96% [at 42.5 µM] (inactive)

**Q.** For `CO[C@@]12[C@H](COC(N)=O)C3=C(C(=O)C(C)=C(N)C3=O)N1C[C@@H]1N[C@@H]12`, which Potency is on record?
**A.** 0.298 µM (active)

**Q.** With `CN1CCCN=C1/C=C/c1cccs1` as the compound, how does the “activity change, negative = inhibition” value read?
**A.** 8.68% [at 42.5 µM] (inactive)

**Q.** For `CC1=CC(=O)CC(C)(C)C1(O)/C=C/C(C)=C\C(=O)O` (stereo not given), which “activity change, negative = inhibition” value is on record?
**A.** 11.2% (inactive)

**Q.** For `CC(C)c1nnc2ccc(-c3ocnc3-c3cc(F)ccc3F)cn12`, which Potency is on record?
**A.** 1.09 µM (active)

**Q.** With `CC(C)(C)CC(C)(C)c1ccc(OCCO)cc1` as the compound, how does the Potency read?
**A.** 15.3 µM (active)

**Q.** With `Nc1ccc(Cl)cc1[N+](=O)[O-]` as the compound, how does the “activity change, negative = inhibition” value read?
**A.** -23.9% (inactive)

**Q.** For `C=C(C)C(=O)OCCOC(=O)CC(C)=O`, which “activity change, negative = inhibition” value is on record?
**A.** 14.4% (inactive)

**Q.** Which “activity change, negative = inhibition” value does the source give for `C[N+](C)(C)CCOC(N)=O` here?
**A.** 10.2% [at 42.5 µM] (inactive)

**Q.** With `Cc1oncc1C(=O)Nc1ccc(C(F)(F)F)cc1` as the compound, how does the Potency read?
**A.** 27.3 µM (active) and inactive

**Q.** With `CC(COc1ccc(C(C)(C)C)cc1)OS(=O)OCCCl` (stereo not given) as the compound, how does the Potency read?
**A.** 1.94 µM (active)

**Q.** For `CCCCCCOC(=O)C(C)C`, which “activity change, negative = inhibition” value is on record?
**A.** 6.21% (inactive)

**Q.** Which “activity change, negative = inhibition” value does the source give for `OCC1CC=CCC1` (stereo not given) here?
**A.** 20.3% (inactive)

**Q.** For `O=C(Nc1ccccc1)Nc1ccccc1`, which “activity change, negative = inhibition” value is on record?
**A.** -30.8% (inactive)

**Q.** With `CNCCCC1c2ccccc2C=Cc2ccccc21` as the compound, how does the Potency read?
**A.** 9.44 µM (active)

**Q.** Which Potency does the source give for `CNC(=O)N(c1ccccc1)c1ccccc1` here?
**A.** 6.89 µM (active)

**Q.** Which “activity change, negative = inhibition” value does the source give for `OC/C(Br)=C(\Br)CO` here?
**A.** 22.1% (inactive)

**Q.** With `CCCCN(CCCC)C(=S)SSC(=S)N(CCCC)CCCC` as the compound, how does the Potency read?
**A.** 1.91 µM (active)

**Q.** Which “activity change, negative = inhibition” value does the source give for `NCC1CCCC(CN)C1` (stereo not given) here?
**A.** 15.5% (inactive)

**Q.** With `Cc1cc2nc3ccc(=[N+](C)C)cc-3sc2cc1N` as the compound, how does the Potency read?
**A.** 2.66 µM (active)
